Records with an inconclusive call do not appear. Where a call stands in place of a potency, no number is given. Calls of active or inactive are those of the source. Calls come from the whole dose curve; as a rule, active = well fitted inhibition curve with a large enough effect; inconclusive = small, poorly fitted or top-dose-only effect; inactive = no such curve, though single readings can be large or run the other way.
Potency is the fitted concentration of half-maximal effect.

Cytochrome P450 3A4 (Homo sapiens), sequence (P08684 whole entry, looked up): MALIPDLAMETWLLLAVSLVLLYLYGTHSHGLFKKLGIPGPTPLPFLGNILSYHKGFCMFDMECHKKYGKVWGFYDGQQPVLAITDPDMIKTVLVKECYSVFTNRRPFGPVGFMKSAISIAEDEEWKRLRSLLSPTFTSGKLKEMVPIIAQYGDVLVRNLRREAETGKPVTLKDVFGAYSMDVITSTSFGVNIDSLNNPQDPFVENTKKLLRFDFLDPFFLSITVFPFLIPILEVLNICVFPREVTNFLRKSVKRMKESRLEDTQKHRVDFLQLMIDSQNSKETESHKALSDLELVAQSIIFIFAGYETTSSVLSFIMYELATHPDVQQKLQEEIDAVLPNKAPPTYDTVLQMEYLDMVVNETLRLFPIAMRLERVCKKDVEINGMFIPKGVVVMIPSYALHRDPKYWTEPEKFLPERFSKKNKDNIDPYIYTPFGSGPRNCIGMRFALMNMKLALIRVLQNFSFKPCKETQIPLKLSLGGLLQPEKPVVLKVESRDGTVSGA

The assay has as its target Cytochrome P450 3A4 (Homo sapiens) (UniProt P08684). Description: qHTS for inhibitors of CYP3A4 against the NCATS DSHEA and TCM libraries (AID 1919971).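 For activity change, negative = inhibition: inhibition lowers luminescence from luciferin made by CYP3A4.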 The note with it: recombinant CYP3A4 enzyme activity, luminescence qHTS; series mostly up to 34.1 µM. The text has this: Assay Development and Screening Technology Laboratory (ADST)
National Center for Advancing Translational Sciences (NCATS), Rockville, MD
National Institute of Health (NIH), Bethesda, Maryland
Dietary Supplements and Natural Products have minor oversight of their safety and efficacy. We assembled a collection of Dietary Supplements and Natural Products (DSNP) as well as Traditional Chinese Medicinal (TCM) Plant extracts, which were screened against an in vitro panel of assays, including a liver cytochrome p450 enzyme panel, CAR/PXR signaling pathways, and P-gp transporter assays, to assess their activity. This pipeline facilitated the interrogation of Natural Product-Drug Interaction (NaPDI) through prominent metabolizing pathways. In addition, we compared the activity profiles of the DSNP/TCM substances with those of an approved drug collection. Many of the approved drugs have well-annotated mechanisms of action (MOA) while the MOAs for most of the DSNP and TCM samples remain unknown. Based on the premise that compounds with similar activity profiles tend to share similar targets or MOA, we clustered the library activity profiles to identify overlap with the NCATS Pharmaceutical Collection to predict the MOAs of the DSNP/TCM substances. Overall, we highlight four significant bioactivity profiles (measured by p-values) as examples of this prediction. To assess broad cytotoxicity, we employed screening against a HepG2 cell line. In addition, transporter-mediated drug interactions are utilized in the characterization of DDIs using a P-glycoprotein (P-gp) assays. To profile potential P-gp activity, a differential cell viability was measured against two cell lines: a parental KB-3-1 human cervical adenocarcinoma cell line and the drug-resistant subline KB-8-5-11 that overexpresses P-gp.
To this end, we profiled both collections for potential CAR and/or PXR activity, employing a previously published 1536-well qHTS assay.
[1] Lee TD, et al. A High-Throughput Screen of a Library of Therapeutics Identifies Cytotoxic Substrates of P-glycoprotein. Mol Pharmacol. Nov 2019;96(5):629-640. doi:10.1124/mol.119.115964
PROTOCOL TABLE (as described by Inglese J, Shamu CE and Guy RK. 2007)
SEQUENCE No. (e.g., 1, 2, 3, etc.); […] (e.g., Cells, Incubation, Reagent, etc.); VALUE; DESCRIPTION.
1; Reagent; 2 uL; cytochrome P450 enzyme and luciferin substrate or buffer only, white solid-bottom Greiner plate.
2; Compounds and control; 16 nL; Kalypsis pintool (Wako USA) equipped with a 1536-well pin head to transfer to the assay plates.
3; Incubation; 15 min; room temperature.
4; Reagent; 2 uL; nicotinamide adenine dinucleotide phosphate (NADPH).
5; Incubation; 30 - 45 min; room temperature in the dark.
6; Reagent; 4 uL; P450-Glo assay detection reagent.
7; Centrifuge; 1000 RPM; 15 seconds.
8; Incubation; 30 min; room temperature.
9; Read; Luminescence; ViewLux plate reader.
NOTES (numbers refer to Sequence numbers above)
1. A 2 uL mixture of corresponding enzymes and luciferin substrate (final concentrations CYP enzyme-specific and pro-luciferin substrate-specific) or minus-enzyme (assay buffer conditions supplied by the manufacturer for respective enzyme isoform; typically, 100 mM KPO4) and luciferin substrate were dispensed using a BioRAPTR FRD (Beckman Coulter, Brea, CA) into columns of a 1536-well white solid-bottom medium binding plate (Greiner Bio-One, Monroe, NC). Five isoforms of cytochrome P450 were used (CYP1A2, CYP2C9, CYP2C19, CYP2D6, and CYP3A4).
2. Substances (final concentrations of most substances ranged from 19.5 nM to 39.8 uM) and controls (CYP-specific) were transferred (16 nL) via pintool (Wako Automation, Richmond, VA). Intraplate controls furafylline (CYP1A2), sulfaphenazole (CYP2C9), ketoconazole (CYP2C19), quinidine (CYP2D6), and ketoconazole (CYP3A4) were used correspondingly.
3. Assay plates were incubated at room temperature for 15 min.
4-5. […]
For the compound `CCCCC/C=C/C/C=C/CCCCCCCC(=O)O`, the Potency was 22.4 µM (active).

With `CC(=O)O[C@H]1[C@H](O[C@H]2CC[C@]34C[C@]35CC[C@]3(C)[C@@H]([C@@]6(C)CC[C@@H](C(C)(C)O)O6)[C@@H](O)C[C@@]3(C)[C@@H]5C[C@H](O[C@@H]3O[C@H](CO)[C@@H](O)[C@H](O)[C@H]3O)[C@H]4C2(C)C)OC[C@@H](O)[C@@H]1O`, the Potency entry is “inactive”.

On to `CCCCCCCCCCCCCC(=O)O`, for which the Potency entry is “inactive”.

As to `CC1=CCC(=C(C)C)CC1`, the Potency was 39.8 µM (active).

`CCCCCCCCCCCCCCCCCCCCCCCCCCCCCCO`: the activity change, negative = inhibition was 9.22% [at 4.27 µM] (inactive).

On to `CCCCCCCCCCCCCC(=O)OCC(O)CO` (stereo not given), for which the Potency result was “inactive”.

In the case of `CC(C)=CCCC(C)(OC1OC(COC2OC(CO)C(O)C2O)C(O)C(O)C1O)C1CCC2(C)C1C(O)CC1C3(C)CCC(OC4OC(CO)C(O)C(O)C4OC4OC(CO)C(O)C(O)C4O)C(C)(C)C3CCC12C` (stereo not given), the Potency entry is “inactive”.

As for `O=C(OC[C@H]1O[C@@H](OC(=O)c2cc(O)c(O)c(O)c2)[C@H](OC(=O)c2cc(O)c(O)c(O)c2)[C@@H](OC(=O)c2cc(O)c(O)c(O)c2)[C@@H]1O)c1cc(O)c(O)c(O)c1`, the Potency was 12.6 µM (active).

With `C=C1C[C@]23CC[C@H]4[C@@](C)(CCC[C@@]4(C)C(=O)O)[C@@H]2CC[C@@]1(O[C@@H]1O[C@H](CO)[C@@H](O)[C@H](O)[C@H]1O[C@@H]1O[C@H](CO)[C@@H](O)[C@H](O)[C@H]1O)C3`, the Potency result is “inactive”.

Regarding `C=C1C[C@@]23CC[C@H]4[C@](C)(CCC[C@]4(C)C(=O)O[C@@H]4O[C@H](CO)[C@@H](O)[C@H](O)[C@H]4O)[C@@H]2CC[C@]1(O[C@H]1O[C@@H](CO)[C@H](O)[C@@H](O)[C@@H]1O)C3`, the Potency result is “inactive”.

For the compound `CC1=CCC(O)(C(C)C)CC1` (stereo not given), the Potency result was “inactive”.

In the case of `O=C(O)CC(O)(C(=O)O)C(O)C(=O)O` (stereo not given), the Potency result was “inactive”.

Regarding `CCCCCC/C=C\CCCCCCCC(=O)O`, the Potency result is “inactive”.

Take `Cc1ncc(COP(=O)(O)O)c(C)c1O`: the Potency entry was “inactive”.

Consider `O=C(/C=C/c1ccc(O)c(O)c1)OC1[C@H](O)CC(O)(C(=O)O)C[C@@H]1O` (stereo not given in full), for which the Potency result was “inactive”.

With `O=c1cc(-c2ccc(O)c(O)c2)oc2cc(O[C@@H]3O[C@@H](CO)[C@@H](O)[C@@H](O)[C@H]3O)cc(O)c12`, the Potency result is “inactive”.

Turning to `CC(=O)OC/C=C/c1ccccc1`, the Potency entry was “inactive”.

With `CC(C)=CCC[C@](C)(O[C@@H]1O[C@H](CO)[C@@H](O)[C@H](O)[C@H]1O)[C@H]1CC[C@]2(C)[C@@H]1[C@H](O)C[C@@H]1[C@@]3(C)CC[C@H](O)C(C)(C)[C@@H]3[C@@H](O[C@@H]3O[C@H](CO)[C@@H](O)[C@H](O)[C@H]3O[C@@H]3O[C@@H](C)[C@H](O)[C@@H](O)[C@H]3O)C[C@]12C`, the Potency entry is “inactive”.

Take `CCCCCC(=O)O`: the Potency entry was “inactive”.

Take `C[C@@H]1OC(O[C@H]2[C@H](O)[C@@H](O)[C@H](OC[C@H]3O[C@@H](OC(=O)[C@]45CCC(C)(C)C[C@@H]4C4=CCC6[C@@]7(C)CC[C@H](OC8OC[C@H](O)[C@H](O)[C@H]8OC8O[C@@H](C)[C@H](O)[C@@H](O)[C@H]8O)[C@@](C)(CO)C7CC[C@@]6(C)[C@]4(C)CC5)[C@H](O)[C@@H](O)[C@@H]3O)O[C@@H]2CO)[C@H](O)[C@H](O)[C@H]1O` (stereo not given in full): the Potency result was “inactive”.

For the compound `C=C(C)C(CC=C(C)C)CC12CC(CC=C(C)C)C(C)(C)C(CC=C(C)C)(C(=O)/C(=C(\O)c3ccc(O)c(O)c3)C1=O)C2=O` (stereo not given), the Potency was 14.1 µM (active).

Regarding `O=C(O)c1ccccc1`, the Potency entry was “inactive”.

For `CCCCCC/C=C/CCCCCCCCCC(=O)O`, the Potency entry is “inactive”.

For the compound `CC1=CC[C@H](C(C)C)C=C1`, the Potency is 35.5 µM (active).

For the compound `CC1=C2[C@H](/C=C(\C)C(=O)O)CC[C@@H](C)[C@H]2CC1`, the Potency entry is “inactive”.

For `O[C@@H]1[C@@H](O)[C@H](OC/C=C/c2ccccc2)O[C@H](CO[C@@H]2OC[C@H](O)[C@H](O)[C@H]2O)[C@H]1O`, the Potency result was “inactive”.

Regarding `CCCCC/C=C/C(=O)CCc1ccc(O)c(OC)c1`, the Potency was 17.8 µM (active).

On to `CC/C=C\C/C=C\C/C=C\C/C=C\CCCCC(=O)O`, for which the activity change, negative = inhibition was 5.33% [at 4.27 µM] (inactive).

For `C[C@@H]1O[C@@H](OC[C@H]2OC(Oc3c(-c4ccc(O)c(O)c4)oc4cc(O)cc(O)c4c3=O)[C@H](O)[C@@H](O)[C@@H]2O)[C@H](O)[C@H](O)[C@H]1O` (stereo not given in full), the Potency entry was “inactive”.

For `CCCCCCCCC/C=C/C(=O)CCc1ccc(O)c(OC)c1`, the Potency was 15.8 µM (active).

For the compound `C=CC(=C)CCC=C(C)C`, the Potency entry is “inactive”.

In the case of `CC(C)=CCC[C@](C)(OC1OC(COC2OCC(O)C(O)C2O)C(O)C(O)C1O)[C@H]1CC[C@]2(C)[C@@H]1[C@H](O)C[C@@H]1[C@@]3(C)CC[C@H](OC4OC(CO)C(O)C(O)C4OC4OC(CO)C(O)C(O)C4O)C(C)(C)[C@@H]3CC[C@]12C` (stereo not given in full), the Potency result is “inactive”.

With `CN(CC(=O)O)C(=N)N`, the Potency entry is “inactive”.

In the case of `CC(C)=CCC[C@](C)(O[C@@H]1O[C@H](CO)[C@@H](O)[C@H](O)[C@H]1O)[C@H]1CC[C@]2(C)[C@@H]1[C@H](O)C[C@@H]1[C@@]3(C)CC[C@H](O[C@@H]4O[C@H](CO)[C@@H](O)[C@H](O)[C@H]4O[C@@H]4O[C@H](CO)[C@@H](O)[C@H](O)[C@H]4O)C(C)(C)[C@@H]3CC[C@]12C`, the Potency result is “inactive”.

`CC(C)=CCCC(C)=CCCC(C)=CCCC=C(C)CCC=C(C)CCC=C(C)C`: the Potency entry is “inactive”.

With `CCCCCC(=O)CC`, the Potency result is “inactive”.

Consider `COc1ccccc1/C=C/C=O`, for which the Potency result is “inactive”.

Take `CC(C)(O)[C@@H]1CC[C@](C)([C@@H]2[C@H](O)C[C@]3(C)C4C[C@@H](O[C@H]5O[C@@H](CO)[C@H](O)[C@@H](O)[C@@H]5O)C5C(C)(C)[C@H](O[C@H]6OC[C@H](O)[C@@H](O)[C@@H]6O)CC[C@]56CC46CC[C@@]23C)O1` (stereo not given in full): the Potency result was “inactive”.

Take `CC(=O)OC1CC2CCC1(C)C2(C)C` (stereo not given): the Potency entry was “inactive”.

Take `CC1(C)C2CCC1(C)C(O)C2` (stereo not given): the Potency entry was “inactive”.

The record behind these values is PubChem BioAssay (NCATS).
